# Experimental data taken from PubChem BioAssay (EPA / NIEHS).
# Several values for one entry are separate records, joined by “and”; a condition that tells them apart may be missing. Identical values can stand only once. Some structures have more than one record in an assay (separate samples or runs), and their calls can disagree. Activity calls are given as the source filed them. Rule for the calls: active = hit-call score of the fitted dose curve at least 0.9, where 1 is the maximum; inactive = score below 0.9.
# Test: ATG_GLI_CIS: Attagene CIS-FACTORIAL HepG2 Assay for human Zinc Finger Protein GLI1 (AID 2282945)
# Settings: HepG2, Attagene cis-factorial reporter mRNA, GLI element; actives raise or lower the signal
# Protocol: ATG_CIS is a cell-based, multiplexed-readout assay that uses HepG2, a human liver cell line, with measurements taken at 24 hours after chemical dosing in a 24-well plate.ATG_GLI_CIS is one of 52 assay component(s) measured or calculated from the ATG_CIS assay. It is designed to make measurements of mRNA induction, a form of inducible reporter, as detected with fluorescence intensity signals by Reverse transcription polymerase chain reaction (RT-PCR) and Capillary electrophoresis technology.Data from the assay component ATG_GLI_CIS was analyzed into 1 assay endpoint. This assay endpoint, ATG_GLI_CIS, was analyzed with bidirectional fitting relative to DMSO as the negative control and baseline of activity. Using a type of inducible reporter, measures of mRNA for gain or loss-of-signal activity can be used to understand the reporter gene at the transcription factor-level as they relate to the gene GLI1. Furthermore, this assay endpoint can be referred to as a primary readout, because this assay has produced multiple assay endpoints where this one serves a reporter gene function. To generalize the intended target to other relatable targets, this assay endpoint is annotated to the dna binding intended target family, where the subfamily is zinc finger.
# Human liver HepG2 cells are transiently transfected with multiple reporter transcription units (MRTUs) in 6-well plates using FuGene 6 reagent (Roche; 3 ml FuGene/1 mg DNA). The MRTU constructs are regulated by a cis-regulating element (promoter). […] A major difference between the CIS and TRANS system is that in CIS activities of endogenous TFs are measured, whereas the TRANS assay evaluates changes in activities of exogenous, chimeric NR-Gal4 proteins. […] At the end of 24 hour incubation, total RNA was isolated using TriZol reagent (Invitrogen). The isolated RNA is then reverse-transcribed using oligo(dT) primer and Mo-MLV reverse transcriptase (Invitrogen) with DNAse I (Ambion) treatment for 30 min. The one-tenth of the produced cDNA was amplified by PCR using Taq DNA polymerase (Invitrogen) and two reporter sequence-specific primers. The PCR products were fluorescently labeled by primer extension with 6-arboxyfluorescein (6-FAM) 5'-labeled reporter sequence-specific primer (2 min at 95 C, 20 s at 68 C and 10 min at 72 C) and these products were digested with 5U of HpaI (New England Biolabs) for 2h at 37 C. The fragments were purified using Qiaquick PCR columns (Qiagen), analyzed on an ABI 3130xL genetic analyzer (Applied Biosystems) with peak positions identified by using a set of X-rhodamine (ROX)-labeled MapMarker1000 molecular weight standards (BioVentures). The raw capillary electrophoresis data was processed using Attagraph software (Attagene).
SMILES,AC50,outcome
OCCN1CN(CCO)CN(CCO)C1,162 µM (active),
CN(C)c1ccc(C(=C2C=CC(=[N+](C)C)C=C2)c2ccccc2)cc1,1.42 µM (active) and 1.85 µM (active),
NCc1cccc(CN)c1,,inactive
CCOC=O,,inactive
O=c1cc(-c2ccccc2)oc2ccc3ccccc3c12,,inactive
CCCCCCCCCCCC[N+](C)(C)CCCCCCCCCCCC,,inactive
CC[N+](CC)(CC)Cc1ccccc1,,inactive
CC1COCc2cc3c(cc21)C(C)(C)C(C)C3(C)C (stereo not given),,inactive
CCCCCCCCCCCCCCCC(=O)OC,,inactive
O=C1c2ccccc2C(=O)c2c(O)c(O)cc(O)c21,,inactive
CCC(C)c1nccnc1OC (stereo not given),,inactive
C[C@]12CC[C@@H]3c4ccc(O)cc4CC[C@H]3[C@@H]1C[C@@H](O)[C@@H]2O,,inactive
C=CCOCC(CO)(CO)CO,,inactive
CCCCCCCCCCCC[N+](C)(C)Cc1ccccc1,16.7 µM (active),inactive
CC1CCC(CO)CC1 (stereo not given),,inactive
Oc1cc2ccccc2cc1O,,inactive
O=C(O)CCC(F)(F)C(F)(F)C(F)(F)C(F)(F)C(F)(F)C(F)(F)F,,inactive
O=C(OC(=O)C(F)(F)C(F)(F)F)C(F)(F)C(F)(F)F,,inactive
O=C(F)C(F)(F)C(F)(F)C(F)(F)C(=O)F,,inactive

SMILES,AC50,outcome
CCCCCCOC(=O)c1ccc(O)cc1,60.3 µM (active),
Cc1ccc(C)c(S(=O)(=O)O)c1,,inactive
COC1=CC(=O)C[C@@H](C)[C@]12Oc1c(Cl)c(OC)cc(OC)c1C2=O,,inactive
CCCCCCCCCC=CCC1CC(=O)OC1=O (stereo not given),,inactive
O=C(CCCN1CCC(O)(c2ccc(Cl)cc2)CC1)c1ccc(F)cc1,,inactive
Cc1cc(C(C)(C)C)c(O)c(C(C)(C)C)c1,97.4 µM (active),inactive
CNNCc1ccc(C(=O)NC(C)C)cc1,,inactive
O=C(F)C(F)(F)C(F)(F)C(F)(F)C(F)F,,inactive
COc1cccc(O)c1,,inactive
O=C1NS(=O)(=O)c2ccccc21,,inactive
Oc1ccc(Cc2ccccc2O)cc1,,inactive
c1cc[nH]c1,,inactive
COC(O)c1ccccc1 (stereo not given),,inactive
NS(=O)(=O)O,,inactive
CCCCC(CC)C(=O)O (stereo not given),,inactive
Cc1cccc2c1ccc1ccccc12,,inactive
CCCCc1ccc2ccccc2c1S(=O)(=O)O,,inactive
Clc1ccc(Nc2nnc(Cc3ccncc3)c3ccccc23)cc1,,inactive
Oc1c(Cl)cc(Cl)cc1Sc1cc(Cl)cc(Cl)c1O,,inactive
